Bioassay records (PubChem)
Many of the other results were omitted from the sample, so hits are more common in it than they were.
PRC2 inh: blocks human EZH2/PRC2 H3K27 methylation; Q15910; DELFIA TRF, 1 h; inhibition, % at 12.5 µM; hit rate 0.35% among 57,000; AID 651548;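 active means mean inhibition of replicates at least 50% and every single replicate also reaching 50%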;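 further: dimethyl H3K27 on biotinylated H3 21-44 peptide detected by antibody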
Of the large screens only hits and unclear results are named; the others gave an inactive call.

COc1ccc(NC(=O)N(C)C[C@H]2Oc3c(NC(=O)c4ccncc4)cccc3C(=O)N([C@H](C)CO)C[C@H]2C)cc1	none
C[C@H]1CN([C@@H](C)CO)S(=O)(=O)c2ccc(C3=CCCCC3)cc2O[C@H]1CN(C)Cc1cccc(C(=O)O)c1	none
COC(=O)c1ccccc1NC(=O)CNC(=O)c1ccccc1	none
NC(=O)CSc1nc2ccccc2n1Cc1ccccc1F	none
C[C@@H]1CN([C@@H](C)CO)S(=O)(=O)c2ccc(C3=CCCCC3)cc2O[C@H]1CN(C)Cc1cccc(C(=O)O)c1	PRC2 inh 56
NC(=O)[C@@H]1[C@H]2C(=O)O[C@H](c3ccccc3)[C@H](c3ccccc3)N2[C@H](c2ccccc2OCCO)[C@@]12C(=O)Nc1ccc(C#CCCO)cc12	none
O=C(CCCCCCC(=O)Nc1ccccc1O)N/N=C/c1ccc(-c2ccccc2)c(F)c1	PRC2 inh 51.0
CO[C@H]1CN(C)C(=O)c2cc(NS(C)(=O)=O)ccc2OC[C@H](C)N(Cc2ccccn2)C[C@H]1C	none
C[C@@H]1O[C@@H](O[C@@H]2[C@@H](O)[C@H](Oc3c(-c4ccc(O)cc4)oc4cc(O)cc(O)c4c3=O)O[C@H](CO)[C@H]2O)[C@H](O)[C@H](O)[C@H]1O	PRC2 inh 59
C[C@@H]1O[C@@H](OC[C@H]2O[C@@H](Oc3ccc(O)cc3)[C@H](O)[C@@H](OC(=O)c3ccc(O)cc3)[C@@H]2O)[C@H](O)[C@H](O)[C@H]1O	none
CO[C@H]1CN(C)C(=O)c2ccc(NC(C)=O)cc2OC[C@H](C)N(Cc2ccccn2)C[C@H]1C	none
O=C(CCCCCCC(=O)Nc1ccccc1O)N/N=C/c1ccc(F)cc1	none
Cc1cc2c(cc1O[C@@H]1O[C@H](CO[C@@H]3OC[C@@H](O)[C@H](O)[C@H]3O)[C@@H](O)[C@H](O)[C@H]1O)C(=O)c1ccccc1C2=O	none
CO[C@@H]1CN(C)C(=O)c2cc(NS(=O)(=O)c3ccccc3C)ccc2OC[C@H](C)N(S(C)(=O)=O)C[C@H]1C	none
COC(=O)C1=COC(O[C@@H]2O[C@H](CO)[C@@H](O)[C@H](O)[C@H]2O)[C@H]2[C@@H]1[C@H](OC(=O)CCc1ccc(O)cc1)C[C@]2(C)O (stereo not given in full)	none
Cc1c(CCC(=O)O)c(=O)oc2cc(OCC(=O)O)ccc12	none
COC(=O)C1=COC(O[C@@H]2O[C@H](CO)[C@@H](O)[C@H](O)[C@H]2O)[C@@H]2[C@@](C)(O)[C@@H](OC(=O)/C=C\c3ccccc3)C[C@]12O (stereo not given in full)	none
COC(=O)C1=CO[C@@H](O[C@@H]2O[C@H](CO)[C@@H](O)[C@H](O)[C@H]2O)[C@H]2[C@@H]1[C@H](OC(C)=O)C[C@]2(C)O	none
NC(=O)[C@@H]1[C@H]2C(=O)O[C@H](c3ccccc3)[C@H](c3ccccc3)N2[C@H](c2ccc(OCCO)cc2)[C@@]12C(=O)Nc1ccc(C#CC3(O)CCCCCC3)cc12	none
C[C@@H]1O[C@@H](OC[C@H]2O[C@@H](OCCc3ccccc3)[C@H](O)[C@@H](O)[C@@H]2O)[C@H](O)[C@H](O)[C@H]1O	PRC2 inh 52
COC(=O)C1=COC(OC2OC(CO)C(O)C(O)C2O)C2C1C=CC2(O)CO (stereo not given)	PRC2 inh 99
CCCCCCCCCCC(C)(C)C(=O)Nc1c(OC)cc(OC)cc1OC	PRC2 inh 84.8
C/C=C1\C(O[C@@H]2O[C@H](CO)[C@@H](O)[C@H](O)[C@H]2O)OC=C(C(=O)OC)C1CC(=O)OC[C@H]1O[C@@H](OCCc2ccc(O)cc2)[C@H](OC(=O)CC2C(C(=O)OC)=COC(O[C@@H]3O[C@H](CO)[C@@H](O)[C@H](O)[C@H]3O)/C2=C\C)[C@@H](O)[C@@H]1O (stereo not given in full)	none
C[C@H]1CN([C@@H](C)CO)C(=O)c2cc(C3=CCCC3)cnc2O[C@H]1CN(C)C(=O)Nc1cccc(F)c1	none
C[C@@H]1CCCCO[C@H](CN(C)C(=O)Nc2ccc3c(c2)OCO3)[C@@H](C)CN([C@H](C)CO)C(=O)c2cc(N(C)C)ccc2O1	none
C[C@@H]1CN([C@H](C)CO)C(=O)c2cc(NS(=O)(=O)c3ccc(Cl)cc3)ccc2O[C@@H]1CN(C)C(=O)Nc1ccc(F)cc1	none
O=C1O[C@@H](c2ccccc2)[C@@H](c2ccccc2)N2[C@@H](c3ccccc3OCCO)[C@]3(C(=O)Nc4ccc(C#CC5(O)CCCCCC5)cc43)[C@@H](C(=O)O)[C@H]12	PRC2 inh 72.8
COc1cc(OC)c(-c2nc(-c3ccccc3)c(-c3cccs3)[nH]2)cc1OC	none
COc1ccc(C2CC(=O)c3c(O)cc(O[C@@H]4O[C@H](CO[C@@H]5O[C@@H](C)[C@H](O)[C@@H](O)[C@H]5O)[C@@H](O)[C@H](O)[C@H]4O)cc3O2)cc1 (stereo not given in full)	none
Cc1ccc(F)c(NC(=O)CSc2nnc(C)s2)c1	none
O=C(O)c1cccc(NS(=O)(=O)c2cccc(S(=O)(=O)c3ccc(Cl)c(Cl)c3)c2)c1	none
Cc1ccc(S(=O)(=O)NC(C)C(=O)O)cc1C (stereo not given)	none
COc1ccc(C2Oc3c(OC)cc(/C=C/COC4OC(CO)C(O)C(O)C4O)cc3C2CO)cc1OC (stereo not given)	none
C=CCNC(=O)[C@H]1[C@@H]2C(=O)O[C@@H](c3ccccc3)[C@@H](c3ccccc3)N2[C@@H](c2ccccc2OCCO)[C@]12C(=O)Nc1ccc(C#CC3(O)CCCCCC3)cc12	none
COc1ccc(OCc2nc3ccccc3n2Cc2ccccc2F)cc1	PRC2 inh 58
CO[C@@H]1CN(C)C(=O)c2ccc(NS(=O)(=O)c3cccc(F)c3)cc2OC[C@@H](C)N(Cc2cc(F)ccc2F)C[C@H]1C	none
Cc1ccc([N+](=O)[O-])cc1N(CC(=O)Nc1ccc(F)cc1F)S(C)(=O)=O	none
COC(=O)c1ccc(C2C(C(=O)c3ccco3)C(=O)C(=O)N2Cc2ccco2)cc1 (stereo not given)	none
CC(C)NC(=O)N(C)C[C@@H]1Oc2ncc(-c3cncnc3)cc2C(=O)N([C@H](C)CO)C[C@@H]1C	none
C[C@H]1CN([C@@H](C)CO)S(=O)(=O)c2ccc(/C=C/c3ccccc3)cc2O[C@H]1CN(C)Cc1ccccc1	none
CCCCCCCCC(=O)NCc1cc(OC)c(O)cc1I	none
CO[C@H]1CN(C)C(=O)c2cc(NC(=O)Nc3cc(F)ccc3F)ccc2OC[C@@H](C)NC[C@@H]1C	none
CCCc1cn(CC[C@H]2CC[C@@H](NC(=O)Nc3ccccc3F)[C@@H](CO)O2)nn1	none
C[C@@H]1CN([C@H](C)CO)C(=O)c2cc(-c3ccncc3)cnc2O[C@H]1CN(C)S(=O)(=O)c1ccccc1	none
C[C@@H]1CCCCO[C@H](CN(C)C(=O)C2CCCCC2)[C@H](C)CN([C@H](C)CO)C(=O)c2cc(NS(C)(=O)=O)ccc2O1	none
O=C(C[C@H]1C[C@H]2c3cc(NC(=O)C4CCOCC4)ccc3O[C@H]2[C@H](CO)O1)NCc1cccnc1	none
C/C=C1\[C@H](O[C@@H]2O[C@H](CO)[C@@H](O)[C@H](O)[C@H]2O)OC=C(C(=O)OC)[C@H]1CC(=O)OC	none
C[C@H](CO)N1C[C@H](C)[C@H](CN(C)CC2CC2)Oc2ncc(-c3cccc(C(=O)N(C)C)c3)cc2C1=O	none
COC(=O)c1ccc(C2C(Oc3ccc(OC)cc3)C(=O)N2Cc2ccc(F)cc2)cc1 (stereo not given)	PRC2 inh 51.1
COc1cc2c(=O)c(-c3ccc(O)cc3)coc2cc1O[C@@H]1O[C@@H](C)[C@H](O)[C@@H](O)[C@H]1O	none
Cc1nnc(SCC(=O)c2c(C)[nH]c3ccccc23)s1	none
C[C@H](CO)N1C[C@H](C)[C@@H](CN(C)Cc2ccccc2)Oc2cc(/C=C/c3ccccc3)ccc2S1(=O)=O	none
CCOc1ccc(NC(=S)Nc2sc3c(c2C(=O)OC)CCC3)c([N+](=O)[O-])c1	none
O=C(C[C@@H]1C[C@H]2c3cc(NC(=O)NC4CCCCC4)ccc3O[C@H]2[C@@H](CO)O1)NCC1CC1	none
COc1ccc(/C=C2/SC(=S)NC2=O)cc1COc1ccc(F)cc1F	PRC2 inh 92
COCC(=O)Nc1ccc2c(c1)C(=O)N(C)C[C@H](OC)[C@@H](C)CN(CC1CCCCC1)[C@@H](C)CO2	none
CCCN1C[C@H](C)[C@H](OC)CN(C)C(=O)c2ccc(NC(=O)c3ccccc3)cc2OC[C@H]1C	none
Cc1ccc(O)c(/C=N/NC(=O)CCCCC(=O)NO)c1	none
COc1ccc(-c2cc(=O)c3c(O)c(OC)c(O[C@H]4O[C@H](CO[C@@H]5O[C@@H](C)[C@H](O)[C@@H](O)[C@H]5O)[C@@H](O)[C@H](O)[C@H]4O)cc3o2)cc1	none
O=C(CSc1nc2ccccc2[nH]1)Nc1ccc(Cl)c(Br)c1	PRC2 inh 54
C[C@H]1CN([C@@H](C)CO)S(=O)(=O)c2ccc(C3=CCCC3)cc2O[C@H]1CN(C)S(=O)(=O)c1cn(C)cn1	none
COc1ccc(CCc2cc(OC)cc(=O)o2)cc1	PRC2 inh 52
COc1ccc(C(=O)Nc2ccc3c(c2)C(=O)N(C)C[C@@H](OC)[C@H](C)CN(C(=O)C2CC2)[C@H](C)CO3)cc1	none
